This is a sample that favours compounds with a hit; in the whole collection about 1.1% have one here.
LAP4-GFP MLPCN = alters LAP4-GFP fluorescence in TOR pathway yeast screen | GFP response vs DMSO, % at 10 µM | S. cerevisiae LAP4-GFP multiplex, flow cytometry GFP, 3 h; median GFP as percent of DMSO wells | hit rate 0.34% among 320,000;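 active = GFP response vs DMSO above a set limit, about the screen mean plus 3 SD, cut at about 150% in these data; inconclusive = under 70 cell events counted for the yeast strain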
VLA-4 inh = inhibition in a human VLA-4 binding assay | P13612 | VLA-4 expressing cells, ligand binding flow cytometry | inhibition, % (about 7 µM as worked out from the volumes in the protocol) | hit rate 0.2% among 330,000; in the data active = inhibition above about 50%
MEP2-GFP yeast = yeast TOR pathway MEP2-GFP modulation | S. cerevisiae MEP2-GFP strain, flow cytometry GFP, 3 h; 100% = DMSO control level | GFP response vs DMSO, % at 10 µM | hit rate 0.51% among 330,000;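 active = GFP response versus DMSO above a set limit, roughly screen mean plus 3 SD, cut at about 180% in these data; inconclusive = fewer than 70 cells counted for a yeast strain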;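 also: median GFP fluorescence of the barcode-gated MEP2-GFP cells per well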
RPL19A TOR yeast = modulators of TOR pathway RPL19A-GFP in S. cerevisiae; percent response vs DMSO, % at 10 µM; AID 2025; hit rate 0.3% among 330,000; S. cerevisiae RPL19A-GFP strain, flow cytometry, 3 h; stronger effect = lower value;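 active = percent response vs DMSO below 50%; inconclusive = fewer than 70 events counted for the yeast strain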;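 also: median channel GFP fluorescence of the barcoded RPL19A-GFP strain; lower means less RPL19A-GFP as with rapamycin TOR inhibition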
AGP1-GFP MLPCN = yeast TOR pathway AGP1-GFP modulation; AID 2066; S. cerevisiae AGP1-GFP multiplex flow cytometry, 3 h; GFP as percent of DMSO wells; hit rate 0.02% among 320,000; GFP response vs DMSO, % at 10 µM;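 active = GFP response relative to DMSO above a set limit, near screen average plus 3 SD, cut at about 150% in these data; inconclusive = fewer than 70 cells counted for the yeast strain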;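 also: median GFP channel fluorescence of the gated AGP1 strain per well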
CIT2-GFP yeast = modulators of TOR pathway CIT2-GFP in S. cerevisiae; S. cerevisiae CIT2-GFP strain, flow cytometry, 3 h; 100 means same as DMSO wells; GFP response vs DMSO, % at 10 µM; hit rate 0.065% among 320,000; AID 2029;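 active = GFP response relative to DMSO above a set limit, near the screen mean plus 3 SD, cut at about 150% in these data; inconclusive = Fewer than 70 cells measured for a yeast strain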;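 also: ratio of well median GFP fluorescence to mean of DMSO wells on the plate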
Of the large screens only hits and unclear results are named; the others gave an inactive call; [ ] = dose if it differs, or a comment.

N#Cc1cncc(-c2ccc3c(c2)OCCOCCOCCOCCOCCO3)n1	MEP2-GFP yeast 233[may fluoresce violet], RPL19A TOR yeast 25[may fluoresce violet], AGP1-GFP MLPCN inconclusive, CIT2-GFP yeast inconclusive
O=C1c2ccccc2C(=O)c2c([N+](=O)[O-])ccc(O)c21	LAP4-GFP MLPCN 154.2
N#Cc1c(N)nc2c(c1-c1ccncc1)CCCCC2	MEP2-GFP yeast 817[may fluoresce violet], AGP1-GFP MLPCN inconclusive, CIT2-GFP yeast inconclusive
CC1CCCN(S(=O)(=O)c2ccc(C(=O)Nc3nnc(-c4ccccc4Cl)o3)cc2)C1 (centres undefined)	none
O=C(Nc1ccc(F)cc1)c1cc2cc(Cl)ccc2[nH]1	MEP2-GFP yeast 190
CCc1ccc2oc(C(=O)N3CCN(c4ccccc4OC)CC3)cc(=O)c2c1	none
O=C(O)c1ccc2ccc3ccccc3c2c1	MEP2-GFP yeast 205.3
Cc1cc(=S)nc(-c2ccccn2)[nH]1	none
CC(=O)Oc1ccccc1/C=C/c1nc2ccccc2c(=O)o1	none
O=C1CCc2cc(S(=O)(=O)NC3CCCCC3)ccc2N1	none
CCCn1c(=O)c2ccccc2n2c(SCc3c(C(=O)OCC)oc4ccccc34)nnc12	none
CCOC(=O)Cn1cc(C(=O)C(=O)N2CCOCC2)c2ccccc21	none
CC(C)OCCCn1c(-c2ccco2)nc2nc3ccccc3nc21	none
O=C(CN1CCN(S(=O)(=O)c2ccc(F)cc2)CC1)NCC1(N2CCOCC2)CCCCC1	none
Cc1cccc(NC(=O)c2cc3c(=O)n4ccccc4nc3n(CC(C)C)c2=N)c1	VLA-4 inh 68
CCc1ccc2c(c1)C1(NN=C(c3ccc(C)cc3)S1)C(=O)N2 (centres undefined)	RPL19A TOR yeast 40[may fluoresce violet], CIT2-GFP yeast inconclusive
COC(=O)NC1CCC(CC2CCC(NC(=O)OC)CC2)CC1 (centres undefined)	LAP4-GFP MLPCN 212.1, MEP2-GFP yeast 698.3
COc1ccc(CC(NC(C)=O)C(=O)NC2CCN(c3nnnn3-c3ccccc3)CC2)cc1 (centres undefined)	MEP2-GFP yeast 205.2[may fluoresce violet], RPL19A TOR yeast 29.7[may fluoresce violet], AGP1-GFP MLPCN inconclusive, CIT2-GFP yeast inconclusive
O=C(C[C@@H]1C/C=C\C[C@H](Cc2ccc(F)cc2)C(=O)OC[C@@H]2CCCN2C1=O)N[C@H](CO)Cc1ccccc1	none
CC1CC1C(=O)OCc1cc(=O)n2cc(Br)ccc2n1 (centres undefined)	none
CCOc1cc(C(C(=O)NCC2CCCO2)N(C(=O)Cn2nnc3ccccc32)c2ccc(OC)c(OC)c2)ccc1O (centres undefined)	none
Cc1ccc(/C=N\NC(=O)C2CN(S(=O)(=O)c3ccccc3)CCN2S(=O)(=O)c2ccccc2)cc1 (centres undefined)	MEP2-GFP yeast 204[may fluoresce violet], RPL19A TOR yeast 24[may fluoresce violet], AGP1-GFP MLPCN inconclusive, CIT2-GFP yeast inconclusive
CCN(CC)CCNC(=O)C1CCC(=O)N(c2ccc(OC)cc2)C1c1ccc(F)cc1 (centres undefined)	MEP2-GFP yeast 230[may fluoresce violet], CIT2-GFP yeast inconclusive
O=C(OCc1cccc([N+](=O)[O-])c1)c1cnccn1	MEP2-GFP yeast 175
CCOC(=O)c1oc2ccccc2c1CSc1nnnn1-c1ccc(OC)cc1	MEP2-GFP yeast 248[may fluoresce violet], AGP1-GFP MLPCN inconclusive, CIT2-GFP yeast inconclusive
CN1c2ccccc2N(C)C1(C)c1ccccc1	MEP2-GFP yeast 186[may fluoresce violet], RPL19A TOR yeast 39[may fluoresce violet], CIT2-GFP yeast inconclusive
COc1cc(C(=O)OCC(=O)N2CCCC2)cc(OC)c1OC	MEP2-GFP yeast 324[may fluoresce violet], RPL19A TOR yeast 47[may fluoresce violet], CIT2-GFP yeast inconclusive (no result: AGP1-GFP MLPCN)
O=C(CSc1ccsc1[N+](=O)[O-])NC1CCCC1	MEP2-GFP yeast 204[may fluoresce violet], AGP1-GFP MLPCN inconclusive, CIT2-GFP yeast inconclusive
CC(NC(=O)c1cccc(N2CCCC2=O)c1)c1ccc2c(c1)OCCO2 (centres undefined)	MEP2-GFP yeast 354[may fluoresce violet], RPL19A TOR yeast 30[may fluoresce violet], AGP1-GFP MLPCN inconclusive, CIT2-GFP yeast inconclusive
COc1ccccc1-c1nnc(NC(=O)c2ccc(S(=O)(=O)N3CCCC3)cc2)o1	LAP4-GFP MLPCN 169
C#CCOCCOCCOCCNc1nc(N2CCN(C(=O)CCCCCCCCCCNC(=O)[C@H](CCCCN)n3cc(C[C@@H](C)CC)nn3)CC2)nc(N2CCN(C(=O)CCCCCCCCCCNC(=O)[C@H](CCCN=C(N)N)n3cc(C[C@@H](C)CC)nn3)CC2)n1	LAP4-GFP MLPCN 198.5
Cc1ccccc1Oc1ncnc2oc(-c3ccccc3)cc12	MEP2-GFP yeast 267 (no result: RPL19A TOR yeast)
O=C(CSc1nnc(-c2ccccc2)o1)c1ccc2c(c1)OCCO2	MEP2-GFP yeast 297[may fluoresce violet], AGP1-GFP MLPCN inconclusive, CIT2-GFP yeast inconclusive (no result: RPL19A TOR yeast)
Cc1cccc(NC(=O)c2cc3c(s2)-c2c(C)cccc2OC3)n1	MEP2-GFP yeast 222[may fluoresce violet], CIT2-GFP yeast inconclusive
Cc1ccc(-n2c(SCC(=O)N3CCCC3)nc3c(c2=O)SCC3)cc1	none
CCOc1cccc(/C=C(\C#N)C(=O)NC2CC2)c1	none
COc1ccc(NC(=O)/C(C#N)=C/c2ccc[nH]2)c(OC)c1	none
CC(=O)c1sc2nc(C)c3c(c2c1N)CCCC3	LAP4-GFP MLPCN 167
COc1cc(NC(=O)c2ccc(Cl)cc2)c2ncccc2c1	none
Cc1nc(SCC(=O)N2CCc3ccccc32)n[nH]1	MEP2-GFP yeast 365[may fluoresce violet], RPL19A TOR yeast 40[may fluoresce violet], AGP1-GFP MLPCN inconclusive, CIT2-GFP yeast inconclusive
CC(C)c1ccc2c(c1)C1(NN=C(c3ccccc3)S1)C(=O)N2 (centres undefined)	LAP4-GFP MLPCN 171
CC(C)NC(=O)N(C)C[C@H]1Oc2ccc(NS(=O)(=O)c3ccccc3)cc2C(=O)N([C@H](C)CO)C[C@H]1C	none (no result: LAP4-GFP MLPCN, MEP2-GFP yeast, RPL19A TOR yeast, AGP1-GFP MLPCN, CIT2-GFP yeast)
Clc1cccc(Nc2ncnc3c2cnn3-c2ccccc2)c1	none
CN(C)c1ccc(N=Cc2nc(-c3ccccc3)oc2OC(=O)c2cccc(Br)c2)cc1	none
CCNC(=O)C1CN(S(=O)(=O)c2ccccc2)CCN1S(=O)(=O)c1ccccc1 (centres undefined)	none
N#Cc1c(NCCCO)nc(-c2ccco2)c2c1CCCC2	MEP2-GFP yeast 243[may fluoresce violet], CIT2-GFP yeast inconclusive
Cc1ccc(C(=O)Nc2nc(-c3ccccn3)cs2)o1	none
CSC1=NC(=O)/C(=C/c2ccc(SC)cc2)S1	LAP4-GFP MLPCN 175.6
CC(=O)Oc1c(C)cc(Cl)cc1C(=O)Nc1ccc([N+](=O)[O-])cc1Cl	CIT2-GFP yeast 153
COc1ccc(N2CCN(C(=O)c3ccc(C)cc3)CC2)c([N+](=O)[O-])c1	none
COc1ccc(-c2csc(N(CC(C)C)C(=O)c3ccco3)n2)cc1	AGP1-GFP MLPCN 150.4
CCc1ccc(C2NC(=S)NC3=C2C(=O)N(c2ccccc2OC)C(c2ccc(CC)cc2)N3)cc1 (centres undefined)	none (no result: AGP1-GFP MLPCN)
O=c1c(C=NCC2CCCO2)c(-c2ccccc2)[nH]n1-c1ccc([N+](=O)[O-])cc1 (centres undefined)	LAP4-GFP MLPCN inconclusive, MEP2-GFP yeast inconclusive, RPL19A TOR yeast 35[may fluoresce violet], AGP1-GFP MLPCN inconclusive, CIT2-GFP yeast inconclusive
